For experiment [1], the target named is Alpha-galactosidase A (Homo sapiens) (UniProt P06280). As to the kind of experiment: Counterscreen for Glucocerebrosidase Inhibitors: qHTS Assay for Human alpha-Galactosidase at pH 4.5 (AID 992). Note: 0% is about no effect. An outline of the steps: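 Citrate buffer pH 4.5, Tween-20 0.005%. Enzyme 2 nM, substrate 80 uM, 20 min RT. Stop pH 10. Fluorescence Ex 365/Em 440. AC50 by Hill fit.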
(In general: A counterscreen serves to expose hits that act by an unwanted route or on another target.)

The target of experiment [2] is alpha-glucosidase (Oryza sativa, rice) (UniProt Q653V4). As to the kind of experiment: Counterscreen for Glucocerebrosidase Inhibitors: qHTS Assay for Rice alpha-Glucosidase at pH 5.0 (AID 997).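 Note: 0% = full activity with enzyme and -100% = basal without enzyme.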 The method in brief:
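Endpoint fluorogenic assay at pH 5.0: compounds (0.7 nM to 77 uM) titrated against 4 nM rice enzyme and 400 uM 4-MU-alpha-glucoside for 20 min at room temperature; NaOH/glycine stop, read ex 365/em 440 nm, Hill-fitted AC50.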

The target in experiment [3] is DNA repair nuclease/redox regulator APEX1 (Homo sapiens) (UniProt P27695). The experiment can be described thus: qHTS Validation Assay for Inhibitors of the Human Apurinic/apyrimidinic Endonuclease 1 (APE1) (AID 1705; note: potency is the fitted concentration of half-maximal effect;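 for activity change, negative = inhibition: TAMRA fluorescence gain over two minutes as APE1 cuts a quenched THF abasic duplex; % is set by controls: 0 for no effect and ±100 for the full control effect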). The method in brief: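 Activity read as rising fluorescence (598 nm emission, 525 nm excitation) from incision of a TAMRA/BHQ-2 duplex carrying a THF abasic site (50 nM). Compound and enzyme sat 15 min at RT before substrate start; signal change between first and third 60-s reads.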
Sequence of DNA repair nuclease/redox regulator APEX1 (Homo sapiens) (P27695 whole entry, looked up): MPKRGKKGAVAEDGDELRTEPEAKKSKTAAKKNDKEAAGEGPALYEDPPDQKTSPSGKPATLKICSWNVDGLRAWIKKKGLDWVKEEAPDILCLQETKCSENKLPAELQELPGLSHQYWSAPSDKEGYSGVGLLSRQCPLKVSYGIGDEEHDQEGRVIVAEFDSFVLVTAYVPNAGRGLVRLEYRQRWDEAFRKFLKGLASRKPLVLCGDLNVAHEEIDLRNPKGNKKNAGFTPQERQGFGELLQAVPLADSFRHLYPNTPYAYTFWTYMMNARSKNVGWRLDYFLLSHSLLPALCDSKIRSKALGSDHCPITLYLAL
In general terms: Quantitative high-throughput screening tests each substance at several concentrations.

A short description of experiment [4]: Counterscreen for APE1 Inhibitors: Fluorescent Dye Displacement Validation Assay (AID 1707).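 Note: plate controls were ThO with dsDNA and no compound for no effect and ThO without dsDNA for full effect.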 The method in brief: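 Signal: ThO fluorescence (ex 480 nm/em 540 nm) on binding 50 nM dsDNA; displacement by test compound reduces it. Conditions: 250 nM dye, 50 mM Tris-HCl pH7.5, 2 mM MgCl2, 50mM NaCl, 0.01% Tween-20.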
Experiment [5] addresses Endonuclease 4 (Escherichia coli (strain K12)) (UniProt P0A6C1). As to the kind of experiment: Counterscreen for APE1 Inhibitors: qHTS Validation Assay for Inhibitors of Endonuclease IV (AID 1708). Note: % is set by controls: 0 for no effect and ±100 for the full control effect. An outline of the steps:
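Measured as reaction progress, the fluorescence gain between first and third kinetic reads after adding 50 nM TAMRA/BHQ-2 THF duplex to 2 nM enzyme preincubated 15 min with compound; 2 mM MgCl2, pH 7.5.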

Experiment [6] in a line: qHTS Assay for Lipid Storage Modulators (AID 1519; calls by dose curve; for activity change, negative = inhibition: % is set by controls: 0 for no effect and ±100 for the full control effect). As to conditions: Drosophila S3 cells, BODIPY lipid droplet/cell ratio, laser cytometry, cells loaded with oleic acid. The method in brief:
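Cells seeded at 5,000 per well were treated with compounds over a concentration series and loaded with oleic acid (400 uM, as added). Lipid droplet fluorescence (488 nm excitation, 500-530 nm channel) was read by laser-scanning cytometry and normalized to 20 uM Triacsin C.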

The nature of experiment [7]: Cell Viability - LYMP2-007 (AID 979).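 Note: cells exposed to compound for 24 h before reading; nearly all actives have a fitted effect of over 60% in size.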 Note: potency is the fitted concentration of half-maximal effect. An outline of the steps: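 Measured via luciferase-based ATP quantitation: lymphoblastoid cells, 24 hr compound exposure at 37 C, AC50 from Hill fits.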
Experiment [8] in a line: Cell Viability - LYMP2-014 (AID 983). Note: nearly all actives have a fitted effect of over 50% in size. Note: potency is the fitted concentration of half-maximal effect. The method in brief: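 Quantitative HTS in lymphoblastoid cells: 24 hr compound exposure, then CellTiter-Glo ATP luminescence. Positive control was tetraoctylammonium bromide, 6.4pM to 92 uM.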
A short description of experiment [9]: Cell Viability - LYMP2-016 (AID 984). Note: nearly all actives have a fitted effect of over 55% in size. Note: potency is the fitted concentration of half-maximal effect. The method in brief: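 Cytotoxicity was scored by luminescent ATP content (CellTiter-Glo) after 24 h compound exposure at 37 C of a human lymphoblastoid line at 2500 cells/well. Concentration-response data were fitted to the Hill equation for AC50.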
Experiment [10] can be described thus: Cell Viability - LYMP2-018 (AID 985). Note: nearly all actives have a fitted effect of over 50% in size. Note: potency is the fitted concentration of half-maximal effect. The method in brief: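 In this qHTS viability assay, cells are treated for 24 hr and cellular ATP is quantified by luciferase-based luminescence, with tetraoctylammonium bromide as positive control.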
Experiment [11] can be described thus: Cell Viability - LYMP2-020 (AID 986). Note: nearly all actives have a fitted effect of over 55% in size. Note: potency is the fitted concentration of half-maximal effect. The method in brief: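 Cells at 2500 per well receive a 24 hr compound exposure at 37 C. Viability is measured as ATP-dependent luciferase luminescence, with AC50 modeled from qHTS concentration-response curves.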
Experiment [12] is described as follows: Cell Viability - LYMP2-022 (AID 987). Note: nearly all actives have a fitted effect of over 55% in size. Note: potency is the fitted concentration of half-maximal effect. The method in brief:
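In this qHTS cytotoxicity screen, compound titrations were incubated 24 hr at 37 C with human lymphoblastoid cells in complete medium. Luciferase-based ATP luminescence provided the viability signal.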

The nature of experiment [13]: Cell Viability - LYMP1-002 - Assay at 24 hr (AID 993). Note: potency is the fitted concentration of half-maximal effect. The method in brief:
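Viability was judged from intracellular ATP using a luciferase read-out, following a 24-hour compound incubation at 37 C of lymphoblastoid cells seeded at 2500 per well. Concentration-response data were fitted to the Hill equation for AC50.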

Experiment [14] is described as follows: Cell Viability - LYMP2-008 (AID 980). Note: nearly all actives have a fitted effect of over 60% in size. Note: potency is the fitted concentration of half-maximal effect. An outline of the steps: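 Measured: ATP-dependent luminescence, proportional to viable cell number, in human lymphoblastoid cells treated 24 hr with compound in complete culture medium. Values are AC50s from Hill-equation modelling of qHTS titrations.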
The nature of experiment [15]: Cell Viability - LYMP2-010 (AID 981). Note: nearly all actives have a fitted effect of over 55% in size. Note: potency is the fitted concentration of half-maximal effect. The method in brief:
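This 24 hr viability screen uses LYMP2-010 lymphoblastoid cells, quantifies ATP via luciferase luminescence, and derives AC50 from Hill fits of qHTS concentration-response data.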

Experiment [16] is described as follows: Cell Viability - LYMP2-012 (AID 982). Note: potency is the fitted concentration of half-maximal effect.
Experiment [17] can be described thus: Cell Viability - LYMP2-024 (AID 988). Note: nearly all actives have a fitted effect of over 60% in size. Note: potency is the fitted concentration of half-maximal effect. An outline of the steps: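 Cells at 2500 per well received compound for 24 hr after a 5 hr settling period. Viability was scored by CellTiter-Glo luminescence, with AC50 from Hill fits.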
The nature of experiment [18]: Cell Viability - LYMP1-002 - Assay at 40 hr (AID 994). Note: nearly all actives have a fitted effect of over 60% in size. Note: potency is the fitted concentration of half-maximal effect. An outline of the steps: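 Concentration-dependent ATP loss after 40 hr treatment at 37 C defined toxicity; AC50 values were obtained by fitting the standard Hill equation.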
Experiment [19] can be described thus: qHTS for differential inhibitors of proliferation of Plasmodium falciparum line 7G8 (AID 1815).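 For activity change, negative = inhibition: plate controls were vehicle wells for no effect and reference inhibitor wells for full effect.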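 Note: parasite growth measured after three days of incubation.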 Note: potency is the fitted concentration of half-maximal effect.
Setting [20] is: measured here: cell count channel max response.
[21] abbreviates: measured here: lipid channel max response.

The results in this text go back to PubChem BioAssay (NCATS).

“And” between values parts separate entries of the source, which are not always exact repeats. Identical values can stand only once. Results filed as inconclusive are left out. The source made the active and inactive calls. Unless noted, calls come from the whole dose curve; as a rule, active = well fitted curve in the direction sought with a large enough effect; inconclusive = small, poorly fitted or top-dose-only effect, or another doubt; inactive = no such curve, though single readings can be large; an effect the other way counts as inactive or inconclusive.

Sequence of Alpha-galactosidase A (Homo sapiens) (P06280 whole entry, looked up): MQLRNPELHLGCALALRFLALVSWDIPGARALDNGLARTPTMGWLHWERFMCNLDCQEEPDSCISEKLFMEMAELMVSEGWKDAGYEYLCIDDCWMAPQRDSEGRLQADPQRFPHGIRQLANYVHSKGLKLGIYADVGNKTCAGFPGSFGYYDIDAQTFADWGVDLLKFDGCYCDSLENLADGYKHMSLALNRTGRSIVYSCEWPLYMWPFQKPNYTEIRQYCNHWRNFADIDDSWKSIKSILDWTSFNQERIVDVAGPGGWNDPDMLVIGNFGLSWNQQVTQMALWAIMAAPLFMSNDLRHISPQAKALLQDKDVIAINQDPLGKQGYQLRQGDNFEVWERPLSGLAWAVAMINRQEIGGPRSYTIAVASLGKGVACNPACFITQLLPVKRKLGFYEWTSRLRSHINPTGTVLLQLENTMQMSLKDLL

For `CNC[C@H](O)c1ccc(O)c(O)c1`, the molecule was called inactive in experiment [1], in experiment [2] and in [5]. The Potency result in experiment [3] and in [4] was “inactive” each time.

Turning to `O=C1NC(=O)C(c2ccccc2[N+](=O)[O-])=C1Nc1ccc(O)c(Cl)c1`, the result in [1], in experiment [2] and in experiment [5] was inactive. Moreover, the activity change, negative = inhibition in experiment [6] (at 57.5 µM (top of the series)) is -0.486% (inactive). For the same molecule, the max response in [6] (setting [20]) is -38.3%; in [6] (setting [21]) it was -39.8%. The Potency entry in experiment [3] and in experiment [4] was “inactive” each time.

For the molecule `CCN(CC)C(=S)SSC(=S)N(CC)CC`, the result in experiment [1], in experiment [2] and in experiment [5] was inactive. Besides, the activity change, negative = inhibition in experiment [6] (at 25.7 µM (top of the series)) was -3.33% (inactive). Further, the max response is -15.7% in experiment [6] (setting [20]) and -17% in [6] (setting [21]). In addition, the Potency entry in [3] and in experiment [4] was “inactive” throughout.

Turning to `CCc1nc(N)nc(N)c1-c1ccc(Cl)cc1`, the Potency in experiment [7] is 50.1 µM (active). Also, the Potency entry in experiment [8], in experiment [9], in experiment [10], in experiment [11], in experiment [12] and in experiment [13] was “inactive” in each case. The activity change, negative = inhibition was -2.49% (inactive) in experiment [6] (at 25.7 µM (top of the series)) and 9.2% (inactive) in experiment [6] (at 57.5 µM (top of the series)). Besides, the max response in [6] (setting [20]) was -6.7% and 7.93%; in experiment [6] (setting [21]), -10.2% and 22.1%.

Turning to `CN1CCC(=C2c3ccccc3CCc3sccc32)CC1`, the activity change, negative = inhibition was -0.622% (inactive) in experiment [6] (at 25.7 µM (top of the series)) and 3.6% (inactive) in experiment [6] (at 57.5 µM (top of the series)). Further, the max response in [6] (setting [20]) is -11.4% and -0.631%; in experiment [6] (setting [21]), -11.1% and 14.8%.

As for `CCCCC(CC)COC(=O)C(C#N)=C(c1ccccc1)c1ccccc1` (configuration not stated), the Potency entry in experiment [7], in experiment [14], in experiment [15], in [16], in experiment [8] and in experiment [9] was “inactive” in each case. Besides, the Potency result in [10], in experiment [11], in [12], in experiment [17], in [13] and in [18] was “inactive” each time.

Regarding `CN(C)c1ccc2nc3ccc(=[N+](C)C)cc-3sc2c1`, the Potency was 7.94 µM (active) in [7]; 3.16 µM (active) in experiment [14]; 6.31 µM (active) in experiment [15]; 6.31 µM (active) in experiment [16]; 3.98 µM (active) in experiment [8]; 3.98 µM (active) in [9]. Further, the Potency in [10] was 7.94 µM (active); in [11], 7.94 µM (active); in [12] it was 6.31 µM (active); in experiment [17], 6.31 µM (active); in [13], 10 µM (active); in experiment [18], 7.94 µM (active).

On to `COc1ccc2cc([C@H](C)C(=O)O)ccc2c1`, for which the molecule was called inactive in [1], in experiment [2] and in experiment [5]. The activity change, negative = inhibition in experiment [6] (at 25.7 µM (top of the series)) was 4.21% (inactive) and 0.227% (inactive); in experiment [6] (at 57.5 µM (top of the series)), 1.21% (inactive). Also, the max response in experiment [6] (setting [20]) was 1.06% and -6.98% and 54.6%; in [6] (setting [21]), 5.84% and -5.9% and 56%. For the same molecule, the Potency entry in experiment [3], in experiment [4] and in experiment [19] was “inactive” each time.

Consider `COc1cc(OC)c(C(=O)CCCN2CCCC2)c(OC)c1`, for which the activity change, negative = inhibition in experiment [6] (at 25.7 µM (top of the series)) is -0.942% (inactive). For the same molecule, the values for the max response in experiment [6] (setting [20]) and in experiment [6] (setting [21]) were -9.33% and -9.82%, respectively.

For `CC(C)c1ccc2c(c1)c(SC(C)(C)C)c(CC(C)(C)C(=O)O)n2Cc1ccc(Cl)cc1`, the outcome in [1] and in [2] was inactive. The Potency is 39.8 µM (active) in experiment [3] and 5.01 µM (active) in experiment [19].
